# Test results reported in PubChem BioAssay.
# Values without a mark were called inactive. For part of these data: Measured potencies and affinities stand elsewhere. Calls of active or inactive are those of the source. Unless noted, the rule behind the calls is not given here.
# Assays:
# [1] = antimalarial activity against Dd2 strain (AID 2302;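 active = growth inhibition above 50% at the single 2 µM test dose, taken to imply half-maximal potency below 2 µM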;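 note: 0% = DMSO untreated growth and 100% = chloroquine plus artemisinin killed control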); settings: P. falciparum Dd2 in RBCs, LDH growth readout, 72 h; at 2 µM; hits give high values
# [2] = human hepatoma cell viability loss – ATP luminescence, cytotoxicity control for P. falciparum antimalarial project, primary screen (AID 2303;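 active = inhibition above 50%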;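 note: 0% = DMSO wells and 100% = digitonin-killed cells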); settings: HepG2 viability, 24-48 h, at 10 µM, hits give high values
# [3] = target: L-lactate dehydrogenase (Plasmodium falciparum (isolate CDC / Honduras)) (UniProt Q27743); assay: PfLDH activity inhibition – cell lysate, 3D7 strain, counter-screen for P. falciparum growth inhibition project (AID 2304);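 note: 0% = vehicle and 100% = reference inhibitor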; settings: P. falciparum 3D7 crude extract, LDH APAD/NBT absorbance; at 2 µM; hits give high values
# Sequence of L-lactate dehydrogenase (Plasmodium falciparum (isolate CDC / Honduras)) (Q27743 whole entry, looked up): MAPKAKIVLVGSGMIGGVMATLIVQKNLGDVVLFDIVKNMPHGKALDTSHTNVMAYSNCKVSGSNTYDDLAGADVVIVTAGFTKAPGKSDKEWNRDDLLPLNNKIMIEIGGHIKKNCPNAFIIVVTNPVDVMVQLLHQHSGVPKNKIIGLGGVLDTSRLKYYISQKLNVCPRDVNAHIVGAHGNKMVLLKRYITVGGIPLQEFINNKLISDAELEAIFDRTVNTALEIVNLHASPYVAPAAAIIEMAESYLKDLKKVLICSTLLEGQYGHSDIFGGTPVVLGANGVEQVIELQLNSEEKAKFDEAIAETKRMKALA
# [4] = inhibition of 3D7 malaria parasite growth – strain 3D7 (AID 2306);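 note: 0% = DMSO wells and 100% = chloroquine plus artemisinin control wells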; settings: P. falciparum 3D7 erythrocytic growth, LDH absorbance, 72 h; at 2 µM; hits give high values
# [5] = target: Calcium-dependent protein kinase 1 (Plasmodium falciparum (isolate 3D7)) (UniProt P62344); assay: PfCDPK1 kinase inhibitors, biochemical, TCAMS library (AID 1159585; cut-off not given, nearly all actives have IC50 up to about 0.98 µM;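 note: inhibitors leave more ATP so luminescence rises with inhibition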); settings: recombinant PfCDPK1, Kinase-Glo ATP depletion luminescence
# Sequence of Calcium-dependent protein kinase 1 (Plasmodium falciparum (isolate 3D7)) (P62344 whole entry, looked up): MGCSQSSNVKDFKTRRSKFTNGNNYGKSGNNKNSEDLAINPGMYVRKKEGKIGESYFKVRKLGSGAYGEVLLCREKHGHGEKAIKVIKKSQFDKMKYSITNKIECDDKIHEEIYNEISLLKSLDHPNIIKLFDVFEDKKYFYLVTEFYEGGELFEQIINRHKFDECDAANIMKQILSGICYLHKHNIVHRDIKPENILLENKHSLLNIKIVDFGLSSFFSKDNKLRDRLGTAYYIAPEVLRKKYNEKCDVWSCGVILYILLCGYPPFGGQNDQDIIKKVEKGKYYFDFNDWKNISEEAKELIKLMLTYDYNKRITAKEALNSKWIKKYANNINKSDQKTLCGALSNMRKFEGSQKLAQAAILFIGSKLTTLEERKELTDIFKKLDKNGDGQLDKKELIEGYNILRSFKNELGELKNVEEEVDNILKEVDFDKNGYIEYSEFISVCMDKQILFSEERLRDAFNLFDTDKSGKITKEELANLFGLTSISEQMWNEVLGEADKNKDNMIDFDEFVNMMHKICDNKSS
# [6] = target: Plasmodium falciparum protein kinase 6 (PK6, PF3D7_1337100) (UniProt Q8IDW1); assay: PfPK6 kinase inhibitors, biochemical, TCAMS library (AID 1159586); settings: recombinant PfPK6, Kinase-Glo ATP depletion luminescence
# Sequence of Plasmodium falciparum protein kinase 6 (PK6, PF3D7_1337100) (Q8IDW1 1-305): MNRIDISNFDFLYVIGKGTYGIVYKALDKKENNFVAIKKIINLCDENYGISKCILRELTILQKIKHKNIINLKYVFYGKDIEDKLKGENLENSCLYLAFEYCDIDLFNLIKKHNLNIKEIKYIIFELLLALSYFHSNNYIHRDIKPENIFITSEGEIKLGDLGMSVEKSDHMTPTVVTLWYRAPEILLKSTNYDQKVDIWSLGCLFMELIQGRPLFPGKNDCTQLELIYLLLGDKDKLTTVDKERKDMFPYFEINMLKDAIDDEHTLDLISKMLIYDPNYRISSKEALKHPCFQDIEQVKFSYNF
# [7] = target: Protein kinase 7 (PK7), Plasmodium falciparum 3D7 (PF3D7_0213400) (UniProt Q7YTF7); assay: inhibition of Plasmodium PK7 catalytic activity – biochemical, TCAMS antimalarial set, Kinase-Glo luminescence (AID 1159587); settings: recombinant PfPK7, Kinase-Glo ATP depletion luminescence
# Sequence of Protein kinase 7 (PK7), Plasmodium falciparum 3D7 (PF3D7_0213400) (Q7YTF7 1-343): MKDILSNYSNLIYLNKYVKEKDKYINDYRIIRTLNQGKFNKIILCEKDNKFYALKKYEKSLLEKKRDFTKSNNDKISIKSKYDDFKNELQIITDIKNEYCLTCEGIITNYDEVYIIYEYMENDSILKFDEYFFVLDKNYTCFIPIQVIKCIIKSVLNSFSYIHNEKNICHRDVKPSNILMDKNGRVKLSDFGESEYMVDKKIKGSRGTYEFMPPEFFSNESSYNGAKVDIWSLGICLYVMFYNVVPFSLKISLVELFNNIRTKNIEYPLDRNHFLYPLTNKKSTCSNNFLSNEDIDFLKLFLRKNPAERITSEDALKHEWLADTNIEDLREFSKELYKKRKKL
# [8] = target: Calcium-dependent protein kinase 4 (Plasmodium falciparum (isolate 3D7)) (UniProt Q8IBS5); assay: PfCDPK4 kinase inhibitors, biochemical, TCAMS library (AID 1159588; cut-off not given, nearly all actives have IC50 up to about 0.91 µM); settings: recombinant PfCDPK4, Kinase-Glo ATP depletion luminescence
# Sequence of Calcium-dependent protein kinase 4 (Plasmodium falciparum (isolate 3D7)) (Q8IBS5 whole entry, looked up): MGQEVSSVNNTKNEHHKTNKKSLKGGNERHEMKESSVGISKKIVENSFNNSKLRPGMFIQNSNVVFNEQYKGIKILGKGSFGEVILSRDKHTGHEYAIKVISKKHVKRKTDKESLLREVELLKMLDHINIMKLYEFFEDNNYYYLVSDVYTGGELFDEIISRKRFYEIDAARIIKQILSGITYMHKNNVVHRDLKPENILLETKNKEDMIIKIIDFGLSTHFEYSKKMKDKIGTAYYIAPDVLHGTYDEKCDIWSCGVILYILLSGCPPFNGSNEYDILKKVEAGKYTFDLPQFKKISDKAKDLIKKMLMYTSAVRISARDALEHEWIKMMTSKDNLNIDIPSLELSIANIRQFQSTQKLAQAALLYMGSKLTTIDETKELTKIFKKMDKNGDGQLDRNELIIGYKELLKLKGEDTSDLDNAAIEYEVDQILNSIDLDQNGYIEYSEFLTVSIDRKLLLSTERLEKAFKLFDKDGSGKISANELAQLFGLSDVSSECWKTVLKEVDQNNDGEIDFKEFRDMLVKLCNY
Structure (SMILES),growth inhibition [1],inhibition [2],inhibition [3],growth inhibition [4],outcome [5],outcome [6],outcome [7],outcome [8]
COc1ccc(NS(=O)(=O)c2ccccc2Br)cc1N1CCN(C)CC1,3%,2%,-3%,94% (active),inactive,inactive,inactive,inactive
COc1ccc2c(Nc3ccc(N4CCN(C)CC4)cc3)cc(C)nc2c1,9%,23%,-2%,101% (active),inactive,inactive,inactive,inactive
Fc1cccc(COc2ccc(Nc3ncnc4sc(C#C[C@H]5CCCN5)cc34)cc2F)c1,17%,13%,5%,98% (active),inactive,inactive,inactive,inactive
O=C(Nc1cccc(-c2ccc(-c3nc4ccccc4[nH]3)cc2)c1)c1csnn1,21%,31%,0%,91% (active),inactive,inactive,inactive,inactive
O=C(Cc1cccc2ccccc12)NC1CCN(c2ccnc3cc(Cl)ccc23)C1 (stereo not drawn),97% (active),13%,-2%,82% (active),inactive,inactive,inactive,inactive
Cc1cc(NC(=O)c2ccco2)ccc1OC1CCN(Cc2ccc(F)cc2)CC1,93% (active),4%,-2%,96% (active),inactive,inactive,inactive,inactive
O=C(c1cc2c(s1)-c1cccc(Cl)c1SC2)N1CCN(c2ccncc2)CC1,36%,45%,1%,94% (active),inactive,inactive,inactive,inactive
Cc1cc(N2CCC(NS(=O)(=O)c3ccc(F)cc3)CC2)nc(Nc2cccc(C#N)c2)n1,65% (active),20%,-4%,97% (active),inactive,inactive,inactive,inactive
CC(=O)CC(=O)N1CCN(c2ccccc2)CC1,-6%,54% (active),-1%,85% (active),inactive,inactive,inactive,inactive
CS(=O)(=O)c1ccc(CNCc2ccc(-c3cccc(-c4nc5ccccc5[nH]4)c3)cc2)cc1,88% (active),17%,-7%,100% (active),inactive,inactive,inactive,inactive
COc1ccc(-c2cccc(NC(=O)c3ccc(Cl)cc3)c2)cc1CN1CCCC1,52% (active),55% (active),-7%,97% (active),inactive,inactive,inactive,inactive
CN1CCN(c2ccc(-c3cccc(NC(=O)c4cccc(Cl)c4)c3)nn2)CC1,37%,5%,-2%,94% (active),inactive,inactive,inactive,inactive
O=C(NCc1ccc(F)cc1)Nc1cccc(-c2ccc(-c3nc4ccccc4[nH]3)cc2)c1,49%,45%,2%,101% (active),inactive,inactive,inactive,inactive
CC(C)NCc1cccc(-c2ccc(NC(=O)c3cccc(C#N)c3)cc2)c1,95% (active),22%,6%,101% (active),inactive,inactive,inactive,inactive
COc1ccc(CCCN2C(=O)C(c3ccccc3)(c3ccccc3)N=C2N)cc1,76% (active),21%,5%,94% (active),inactive,inactive,inactive,inactive
O=C(NC1CCN(CCCc2ccccc2)CC1)c1ccc(-c2cccc(C(F)(F)F)c2)s1,47%,93% (active),1%,95% (active),inactive,inactive,inactive,inactive
Brc1cccc(Nc2nccc(Nc3ccc(Oc4ccccc4)cc3)n2)c1,5%,-6%,-4%,89% (active),inactive,inactive,inactive,inactive
CCN(CC)c1ccc(NC(=S)NC2CCN(CCCCCNC(=O)/C=C/c3ccc(Cl)c(Cl)c3)CC2)cc1,58% (active),16%,3%,100% (active),inactive,inactive,inactive,inactive
CCOc1cc(Br)c(C(C)NC(=O)c2cccc(OC)c2)cc1OCC (stereo not drawn),37%,-1%,3%,90% (active),inactive,inactive,inactive,inactive
COCCOc1ccc(Nc2nccc(-c3c(-c4cccc(NC(=O)c5c(F)cccc5F)c4)nn4ccccc34)n2)cc1F,60% (active),62% (active),1%,90% (active),inactive,inactive,inactive,inactive
COc1ccc2nccc([C@@H](O)CN3CCC(NC(=O)c4ccc5nc(-n6cccc6)sc5c4)CC3)c2c1,40%,26%,-2%,90% (active),inactive,inactive,inactive,inactive
